Experimental data: the supplement of paper PMC8728848
Many of the other results were omitted from the sample, so the strongest signals are more common in it than they were.

Columns and labels:
Experiment in all cases: glycan array binding signal (z-score within array); higher = stronger binding
Conditions in all cases: glycan notation: IUPAC condensed, linker removed
[1] = target: Fuc(a1-2)Gal(b1-3)GalNAc
Outline: (§1)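 The Consortium for Functional Glycomics database supplied 3228 glycan arrays, of which those lacking an available protein sequence were dropped. The binding signal, a within-array Z-score, was averaged across arrays of the same protein sequence and across linkers. Negative scores can be read as non-binding.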

[2] = target: Fuc(a1-2)Gal(b1-3)GlcNAc(b1-3)[Fuc(a1-2)Gal(b1-3)GlcNAc(b1-6)]GalNAc
Outline: as §1

[3] = target: Fuc(a1-2)Gal(b1-3)[Fuc(a1-4)]GlcNAc(b1-3)[Fuc(a1-3)[Gal(b1-4)]GlcNAc(b1-6)]Gal(b1-4)Glc
Outline: as §1

[4] = target: Fuc(a1-2)Gal(b1-4)GlcNAc(b1-2)Man(a1-3)[Fuc(a1-2)Gal(b1-4)GlcNAc(b1-2)Man(a1-6)]Man(b1-4)GlcNAc(b1-4)GlcNAc
Outline: as §1

[5] = target: Fuc(a1-2)Gal(b1-4)GlcNAc(b1-3)Gal(b1-4)GlcNAc(b1-3)Gal(b1-4)GlcNAc
Outline: as §1

[6] = target: Fuc(a1-2)Gal(b1-4)[Fuc(a1-3)]GlcNAc(b1-2)[Fuc(a1-2)Gal(b1-4)[Fuc(a1-3)]GlcNAc(b1-4)]Man(a1-3)[Fuc(a1-2)Gal(b1-4)[Fuc(a1-3)]GlcNAc(b1-2)Man(a1-6)]Man(b1-4)GlcNAc(b1-4)GlcNAc
Outline: as §1

[7] = target: Fuc(a1-2)[Gal(a1-3)]Gal(b1-4)GlcNAc(b1-2)Man(a1-3)[Fuc(a1-2)[Gal(a1-3)]Gal(b1-4)GlcNAc(b1-2)Man(a1-6)]Man(b1-4)GlcNAc(b1-4)GlcNAc
Outline: as §1

[8] = target: Fuc(a1-2)[Gal(a1-3)]Gal(b1-4)GlcNAc(b1-2)Man(a1-3)[Fuc(a1-2)[Gal(a1-3)]Gal(b1-4)GlcNAc(b1-2)Man(a1-6)]Man(b1-4)GlcNAc(b1-4)[Fuc(a1-6)]GlcNAc
Outline: as §1

[9] = target: Fuc(a1-2)[GalNAc(a1-3)]Gal(b1-3)GlcNAc
Outline: as §1

[10] = target: Fuc(a1-2)[GalNAc(a1-3)]Gal(b1-3)GlcNAc(b1-2)Man(a1-3)[Fuc(a1-2)[GalNAc(a1-3)]Gal(b1-3)GlcNAc(b1-2)Man(a1-6)]Man(b1-4)GlcNAc(b1-4)GlcNAc
Outline: as §1

[11] = target: Fuc(a1-2)[GalNAc(a1-3)]Gal(b1-3)GlcNAc(b1-2)Man(a1-3)[Fuc(a1-2)[GalNAc(a1-3)]Gal(b1-3)GlcNAc(b1-2)Man(a1-6)]Man(b1-4)GlcNAc(b1-4)[Fuc(a1-6)]GlcNAc
Outline: as §1

[12] = target: Fuc(a1-2)[GalNAc(a1-3)]Gal(b1-4)[Fuc(a1-3)]GlcNAc(b1-3)GalNAc
Outline: as §1

[13] = target: Fuc(a1-3)[GalNAc(b1-4)]GlcNAc
Outline: as §1

[14] = target: Gal(a1-3)Gal
Outline: as §1

[15] = target: Gal(a1-4)Gal(b1-4)Glc
Outline: as §1

[16] = target: Gal(a1-4)Gal(b1-4)GlcNAc(b1-2)Man(a1-3)[Gal(a1-4)Gal(b1-4)GlcNAc(b1-2)Man(a1-6)]Man(b1-4)GlcNAc(b1-4)GlcNAc
Outline: as §1

[17] = target: Gal(b1-3)Gal
Outline: as §1

[18] = target: Gal(b1-3)GlcNAc
Outline: as §1

[19] = target: Gal(b1-3)GlcNAc(b1-3)Gal(b1-4)GlcNAc(b1-2)Man(a1-3)[Gal(b1-3)GlcNAc(b1-3)Gal(b1-4)GlcNAc(b1-2)Man(a1-6)]Man(b1-4)GlcNAc(b1-4)GlcNAc
Outline: as §1

[20] = target: Gal(b1-3)[Fuc(a1-4)]GlcNAc(b1-2)Man(a1-3)[Gal(b1-3)[Fuc(a1-4)]GlcNAc(b1-2)Man(a1-6)]Man(b1-4)GlcNAc(b1-4)[Fuc(a1-6)]GlcNAc
Outline: as §1

[21] = target: Gal(b1-3)[Neu5Ac(b2-6)]GalNAc
Outline: as §1

[22] = target: Gal(b1-4)GlcNAc(b1-2)Man(a1-6)[Man(a1-3)]Man(b1-4)GlcNAc(b1-4)GlcNAc
Outline: as §1

[23] = target: Gal(b1-4)GlcNAc(b1-2)[Gal(b1-4)GlcNAc(b1-4)]Man(a1-3)[Gal(b1-4)GlcNAc(b1-2)Man(a1-6)]Man(b1-4)GlcNAc(b1-4)GlcNAc
Outline: as §1

[24] = target: Gal(b1-4)GlcNAc(b1-2)[Gal(b1-4)GlcNAc(b1-6)]Man(a1-6)[Gal(b1-4)GlcNAc(b1-2)Man(a1-3)]Man(b1-4)GlcNAc(b1-4)GlcNAc
Outline: as §1

[25] = target: Gal(b1-4)GlcNAc(b1-3)Gal(b1-3)GalNAc
Outline: as §1

[26] = target: Gal(b1-4)GlcNAc(b1-3)Gal(b1-4)GlcNAc(b1-3)Gal(b1-4)GlcNAc(b1-3)Gal(b1-4)GlcNAc(b1-3)Gal(b1-4)GlcNAc(b1-2)[Gal(b1-4)GlcNAc(b1-3)Gal(b1-4)GlcNAc(b1-3)Gal(b1-4)GlcNAc(b1-3)Gal(b1-4)GlcNAc(b1-3)Gal(b1-4)GlcNAc(b1-6)]Man(a1-6)[Gal(b1-4)GlcNAc(b1-3)Gal(b1-4)GlcNAc(b1-3)Gal(b1-4)GlcNAc(b1-3)Gal(b1-4)GlcNAc(b1-3)Gal(b1-4)GlcNAc(b1-2)Man(a1-3)]Man(b1-4)GlcNAc(b1-4)[Fuc(a1-6)]GlcNAc
Outline: as §1

[27] = target: Gal(b1-4)GlcNAc(b1-6)Gal(b1-4)GlcNAc
Outline: as §1

[28] = target: Gal(b1-4)GlcNAc6P
Outline: as §1

[29] = target: Gal3S(b1-4)GlcNAc
Outline: as §1

[30] = target: Gal4S6S(b1-4)GlcNAc
Outline: as §1

B1: PX15618B-bfa-464-25-464 (Bacteroides fragilis) (protein)
chain: DQEPPLYVNENDIFTSPTRIEATLNGLYAAIKNTGTKSLMGGKSYLVFDNRGDDVINISNNLVTLFNTYNMNVGITDAENADTWTYAYLAINKVNTFLQSLEGAREVAGENYDRYVQEAKFVRALAYYYLNNLYPTPYSVNPDAKSVPLRLTAEAGTENNNMPRSTVKQIYEHILSDLENISALDTEVNTYTGVTHATQAAANMLKMRVYMAMNEWDKAITAGELVTGYSLPEDVTLIYKAPYFSQESIFSLPMADTNIPNTQQSLAEYYYDGKIMLIDTKSGIMSKPDYSLATDKRIIAFKGEKDLLMKFTDAKTKLQWVPIFRYAETLLDLAECYANKAGGEATAKSLLKQVRGRSVDAATDPLNIDNLSGDALKEAIYNEKRLEFIGEGIRGIDIMRRGEHFIKVGENETINVGPSDEKYTWPIPQVELLLNKDINK
glycan array binding signal (z-score) [1]: -0.355 | glycan array binding signal (z-score) [2]: 1.41 | glycan array binding signal (z-score) [3]: -0.516 | glycan array binding signal (z-score) [4]: 8.2 | glycan array binding signal (z-score) [5]: 0.251 | glycan array binding signal (z-score) [6]: 4.25 | glycan array binding signal (z-score) [7]: 1.41 | glycan array binding signal (z-score) [8]: -0.101 | glycan array binding signal (z-score) [9]: -0.308 | glycan array binding signal (z-score) [10]: 0.241 | glycan array binding signal (z-score) [11]: 0.028 | glycan array binding signal (z-score) [12]: 0.311 | glycan array binding signal (z-score) [13]: 1.31 | glycan array binding signal (z-score) [14]: 0.348 | glycan array binding signal (z-score) [15]: 0.822 | glycan array binding signal (z-score) [16]: -0.514 | glycan array binding signal (z-score) [17]: 0.33 | glycan array binding signal (z-score) [18]: 1.37 | glycan array binding signal (z-score) [19]: -0.678 | glycan array binding signal (z-score) [20]: 0.153 | glycan array binding signal (z-score) [21]: -0.017 | glycan array binding signal (z-score) [22]: 0.248 | glycan array binding signal (z-score) [23]: 0.511 | glycan array binding signal (z-score) [24]: 2.66 | glycan array binding signal (z-score) [25]: -0.13 | glycan array binding signal (z-score) [26]: 19.3 | glycan array binding signal (z-score) [27]: 0.086 | glycan array binding signal (z-score) [28]: -0.626 | glycan array binding signal (z-score) [29]: -0.305 | glycan array binding signal (z-score) [30]: -0.852
